# Source: the supplement of paper PMC4466140
# Key:
# Assay in all cases: SPOT peptide array binding signal intensity (averaged, normalized) (arbitrary units (background-subtracted, floor 0; scale differs between SH3 domains)); higher = stronger binding of the SH3 domain to the peptide
# AgAbp1 = biological target: AgAbp1
# Outline: (§1)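 Spot intensities were captured after detection with anti-GST antibody, an HRP-linked anti-mouse secondary and luminol, and quantified with Genespotter. The probes were GST-fused SH3 domains from four yeast species, produced in E. coli BL21(DE3), purified on glutathione Sepharose and incubated at 10 μg/ml overnight at 4°C on cellulose-bound synthetic 15-mer peptides with cysteines replaced by serines. Binding signal is the normalized, background-subtracted spot intensity averaged over replicates, and its arbitrary units differ between domains.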
# AgBbc1 = biological target: AgBbc1
# Outline: as §1
# AgBem1-D1 = biological target: AgBem1-D1
# Outline: as §1
# AgBzz1-D1 = biological target: AgBzz1-D1
# Outline: as §1
# AgBzz1-D2 = biological target: AgBzz1-D2
# Outline: as §1
# AgCyk3 = biological target: AgCyk3
# Outline: as §1
# AgFus1 = biological target: AgFus1
# Outline: as §1
# AgHof1 = biological target: AgHof1
# Outline: as §1
# AgHse1 = biological target: AgHse1
# Outline: as §1
# AgLsb1 = biological target: AgLsb1
# Outline: as §1
# AgLsb4 = biological target: AgLsb4
# Outline: as §1
# AgMyo5 = biological target: AgMyo5
# Outline: as §1
# AgNbp2 = biological target: AgNbp2
# Outline: as §1
# AgRvs167 = biological target: AgRvs167
# Outline: as §1
# AgSho1 = biological target: AgSho1
# Outline: as §1
# AgSla1-D1-D2 = biological target: AgSla1-D1-D2
# Outline: as §1
# AgSla1-D3 = biological target: AgSla1-D3
# Outline: as §1
# CaAbp1-D1 = biological target: CaAbp1-D1
# Outline: as §1
# CaAbp1-D2 = biological target: CaAbp1-D2
# Outline: as §1
# CaBbc1 = biological target: CaBbc1
# Outline: as §1
# CaBem1-D1 = biological target: CaBem1-D1
# Outline: as §1
# CaBzz1-D1 = biological target: CaBzz1-D1
# Outline: as §1
# CaBzz1-D2 = biological target: CaBzz1-D2
# Outline: as §1
# CaCyk3 = biological target: CaCyk3
# Outline: as §1
# CaFus1 = biological target: CaFus1
# Outline: as §1
# CaHof1 = biological target: CaHof1
# Outline: as §1
# CaHse1 = biological target: CaHse1
# Outline: as §1
# CaLsb1 = biological target: CaLsb1
# Outline: as §1
# CaLsb4 = biological target: CaLsb4
# Outline: as §1
# CaMyo5 = biological target: CaMyo5
# Outline: as §1
# CaNbp2 = biological target: CaNbp2
# Outline: as §1
# CaRvs167 = biological target: CaRvs167
# Outline: as §1
# CaRvs167-3 = biological target: CaRvs167-3
# Outline: as §1
# CaSho1 = biological target: CaSho1
# Outline: as §1
# CaSla1-D1-D2 = biological target: CaSla1-D1-D2
# Outline: as §1
# CaSla1-D3 = biological target: CaSla1-D3
# Outline: as §1
# ScAbp1 = biological target: ScAbp1
# Outline: as §1
# ScBbc1 = biological target: ScBbc1
# Outline: as §1
# ScBem1-D1 = biological target: ScBem1-D1
# Outline: as §1
# ScBzz1-D1 = biological target: ScBzz1-D1
# Outline: as §1
# ScBzz1-D2 = biological target: ScBzz1-D2
# Outline: as §1
# ScCyk3 = biological target: ScCyk3
# Outline: as §1
# ScFus1 = biological target: ScFus1
# Outline: as §1
# ScHof1 = biological target: ScHof1
# Outline: as §1
# ScHse1 = biological target: ScHse1
# Outline: as §1
# ScLsb1 = biological target: ScLsb1
# Outline: as §1
# ScLsb2 = biological target: ScLsb2
# Outline: as §1
# ScLsb3 = biological target: ScLsb3
# Outline: as §1
# ScLsb4 = biological target: ScLsb4
# Outline: as §1
# ScMyo3 = biological target: ScMyo3
# Outline: as §1
# ScMyo5 = biological target: ScMyo5
# Outline: as §1
# ScNbp2 = biological target: ScNbp2
# Outline: as §1
# ScPex13 = biological target: ScPex13
# Outline: as §1
# ScRvs167 = biological target: ScRvs167
# Outline: as §1
# ScSho1 = biological target: ScSho1
# Outline: as §1
# ScSla1-D1-D2 = biological target: ScSla1-D1-D2
# Outline: as §1
# ScSla1-D3 = biological target: ScSla1-D3
# Outline: as §1
# SpAbp1-D1 = biological target: SpAbp1-D1
# Outline: as §1
# SpBbc1 = biological target: SpBbc1
# Outline: as §1
# SpBzz1-D1 = biological target: SpBzz1-D1
# Outline: as §1
# SpBzz1-D2 = biological target: SpBzz1-D2
# Outline: as §1
# SpCyk3 = biological target: SpCyk3
# Outline: as §1
# SpHof1 = biological target: SpHof1
# Outline: as §1
# SpHof1-2 = biological target: SpHof1-2
# Outline: as §1
# SpHof1-3 = biological target: SpHof1-3
# Outline: as §1
# SpHse1 = biological target: SpHse1
# Outline: as §1
# SpLsb1 = biological target: SpLsb1
# Outline: as §1
# SpLsb4 = biological target: SpLsb4
# Outline: as §1
# SpMyo1 = biological target: SpMyo1
# Outline: as §1
# SpNbp2 = biological target: SpNbp2
# Outline: as §1
# SpPex13 = biological target: SpPex13
# Outline: as §1
# SpRvs167 = biological target: SpRvs167
# Outline: as §1
# SpSla1-D1-D2 = biological target: SpSla1-D1-D2
# Outline: as §1
# SpSla1-D3 = biological target: SpSla1-D3
# Outline: as §1
binder,measurement,setting,value
GAGERPRLVPRPINV,SPOT peptide array binding signal intensity,AgAbp1,13
same,SPOT peptide array binding signal intensity,AgBbc1,148
same,SPOT peptide array binding signal intensity,AgBem1-D1,23
same,SPOT peptide array binding signal intensity,AgBzz1-D1,27
same,SPOT peptide array binding signal intensity,AgBzz1-D2,33
same,SPOT peptide array binding signal intensity,AgCyk3,6
same,SPOT peptide array binding signal intensity,AgFus1,4.5
same,SPOT peptide array binding signal intensity,AgHof1,8.5
same,SPOT peptide array binding signal intensity,AgHse1,≤ 0
same,SPOT peptide array binding signal intensity,AgLsb1,9
same,SPOT peptide array binding signal intensity,AgLsb4,28
same,SPOT peptide array binding signal intensity,AgMyo5,0.5
same,SPOT peptide array binding signal intensity,AgNbp2,≤ 0
same,SPOT peptide array binding signal intensity,AgRvs167,2
same,SPOT peptide array binding signal intensity,AgSho1,≤ 0
same,SPOT peptide array binding signal intensity,AgSla1-D1-D2,≤ 0
same,SPOT peptide array binding signal intensity,AgSla1-D3,1
same,SPOT peptide array binding signal intensity,CaAbp1-D1,17
same,SPOT peptide array binding signal intensity,CaAbp1-D2,8
same,SPOT peptide array binding signal intensity,CaBbc1,314
same,SPOT peptide array binding signal intensity,CaBem1-D1,68.5
same,SPOT peptide array binding signal intensity,CaBzz1-D1,109
same,SPOT peptide array binding signal intensity,CaBzz1-D2,51.2
same,SPOT peptide array binding signal intensity,CaCyk3,285
same,SPOT peptide array binding signal intensity,CaFus1,≤ 0
same,SPOT peptide array binding signal intensity,CaHof1,0.5
same,SPOT peptide array binding signal intensity,CaHse1,≤ 0
same,SPOT peptide array binding signal intensity,CaLsb1,0.75
same,SPOT peptide array binding signal intensity,CaLsb4,102
same,SPOT peptide array binding signal intensity,CaMyo5,6.5
same,SPOT peptide array binding signal intensity,CaNbp2,≤ 0
same,SPOT peptide array binding signal intensity,CaRvs167,3.5
same,SPOT peptide array binding signal intensity,CaRvs167-3,≤ 0
same,SPOT peptide array binding signal intensity,CaSho1,21
same,SPOT peptide array binding signal intensity,CaSla1-D1-D2,15.5
same,SPOT peptide array binding signal intensity,CaSla1-D3,0.75
same,SPOT peptide array binding signal intensity,ScAbp1,10
same,SPOT peptide array binding signal intensity,ScBbc1,29.5
same,SPOT peptide array binding signal intensity,ScBem1-D1,≤ 0
same,SPOT peptide array binding signal intensity,ScBzz1-D1,13
same,SPOT peptide array binding signal intensity,ScBzz1-D2,44.5
same,SPOT peptide array binding signal intensity,ScCyk3,53
same,SPOT peptide array binding signal intensity,ScFus1,≤ 0
same,SPOT peptide array binding signal intensity,ScHof1,3.25
same,SPOT peptide array binding signal intensity,ScHse1,4.5
same,SPOT peptide array binding signal intensity,ScLsb1,98.2
same,SPOT peptide array binding signal intensity,ScLsb2,4.5
same,SPOT peptide array binding signal intensity,ScLsb3,531
same,SPOT peptide array binding signal intensity,ScLsb4,20
same,SPOT peptide array binding signal intensity,ScMyo3,47.5
same,SPOT peptide array binding signal intensity,ScMyo5,4
same,SPOT peptide array binding signal intensity,ScNbp2,8
same,SPOT peptide array binding signal intensity,ScPex13,1
same,SPOT peptide array binding signal intensity,ScRvs167,91.3
same,SPOT peptide array binding signal intensity,ScSho1,13.5
same,SPOT peptide array binding signal intensity,ScSla1-D1-D2,25.5
same,SPOT peptide array binding signal intensity,ScSla1-D3,20
same,SPOT peptide array binding signal intensity,SpAbp1-D1,11
same,SPOT peptide array binding signal intensity,SpBbc1,22.8
same,SPOT peptide array binding signal intensity,SpBzz1-D1,384
same,SPOT peptide array binding signal intensity,SpBzz1-D2,0.75
same,SPOT peptide array binding signal intensity,SpCyk3,8
same,SPOT peptide array binding signal intensity,SpHof1,5.5
same,SPOT peptide array binding signal intensity,SpHof1-2,6
same,SPOT peptide array binding signal intensity,SpHof1-3,5.75
same,SPOT peptide array binding signal intensity,SpHse1,≤ 0
same,SPOT peptide array binding signal intensity,SpLsb1,410
same,SPOT peptide array binding signal intensity,SpLsb4,740
same,SPOT peptide array binding signal intensity,SpMyo1,4.75
same,SPOT peptide array binding signal intensity,SpNbp2,≤ 0
same,SPOT peptide array binding signal intensity,SpPex13,≤ 0
same,SPOT peptide array binding signal intensity,SpRvs167,6.67
same,SPOT peptide array binding signal intensity,SpSla1-D1-D2,4
same,SPOT peptide array binding signal intensity,SpSla1-D3,1
